Drawing on PubChem BioAssay (Tox21), this text covers Potency and max response for 18 compounds.

SMILES strings stand for the structures. Values joined by “and” are separate entries in the source; they are usually repeats but may differ in a detail not shown here. Equal entries are not always repeated. Inconclusive results are not listed. A number with no mark means an inactive call. Active and inactive are the calls of the source. The call rests on the fitted dose curve; in most records, active means well fitted curve in the direction sought with a large enough effect in the repeat runs; inconclusive means weak or mixed curves; inactive means no such curve, though single readings can be large; an effect the other way counts as inactive or inconclusive.

The nature of assay [1]: qHTS RealTime-Glo MT Cell Viability Assay in HEK293 cells - 16 hour (AID 1224872). Further: nearly all actives have a fitted effect of over 50% in size. Further: potency means the concentration at half of the fitted maximal effect. Summed up: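 Cells + reagent dispensed (600 cells/well, HEK293) → 5 h at 37 C/5% CO2 → 23 nL compound in DMSO pinned → 40 h at 37 C → luminescence read at 0, 8, 16, 24, 32, 40 h.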
The nature of assay [2]: qHTS RealTime-Glo MT Cell Viability Assay in HepG2 cells - 8 hour (AID 1224873). Further: nearly all actives have a fitted effect of over 55% in size. Summed up: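 Real-time viability: cells seeded at 600 per well together with NanoLuc and cell-permeant prosubstrate, compounds added after 5 h incubation. Luminescence tracked at 0, 8, 16, 24, 32 and 40 h of exposure.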
(In general: qHTS replaces the single test concentration by a dilution series.)

The nature of assay [3]: qHTS RealTime-Glo MT Cell Viability Assay in HEK293 cells - 40 hour (AID 1224874). Further: nearly all actives have a fitted effect of over 50% in size. Further: potency means the concentration at half of the fitted maximal effect. To be noted: RealTime-Glo luminescence; max response: stronger effect = lower value. Summed up: (§1)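 600 cells/well were plated with the nonlytic NanoLuc/prosubstrate reagent, pre-incubated 5 h, then given 23 nL of compound in DMSO. Incubation at 37 C for 40 h, with luminescence from viable-cell-reduced substrate read repeatedly from 0 h.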

Assay [4] can be described thus: A CellTox Green Cytotoxicity Assay to monitor cytotoxicity in HEK293 cells - 24 hour (AID 1224875). Further: nearly all actives have a fitted effect of over 45% in size. Further: potency means the concentration at half of the fitted maximal effect. The gist of the method: (§2)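 HEK293 cells, 600/well, were preincubated 5 hours and then exposed to compounds at 37 C for up to 40 hours. A cell-impermeant cyanine dye staining dead-cell DNA was read by fluorescence at 0, 8, 16, 24, 32 and 40 h time points.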
Assay [5] in a line: A CellTox Green Cytotoxicity Assay to monitor cytotoxicity in HepG2 cells - 16 hour (AID 1224876). Further: nearly all actives have a fitted effect of over 45% in size. Further: potency means the concentration at half of the fitted maximal effect. Summed up:
(§3)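 HepG2 cells, 600/well, preincubated 5 h with CellTox Green dye, then exposed to Tox21 compounds in DMSO at 37 C for up to 40 h. Dead-cell DNA fluorescence read at the indicated time point.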

The nature of assay [6]: qHTS RealTime-Glo MT Cell Viability Assay in HepG2 cells - 32 hour (AID 1224877). Further: nearly all actives have a fitted effect of over 55% in size. Further: potency means the concentration at half of the fitted maximal effect. Summed up: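 Real-time, nonlytic viability: 600 HepG2 cells/well mixed with NanoLuc enzyme plus prosubstrate; 5 h settle, compound (DMSO) added by pintool; luminescence monitored over 40 h at 37 C.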
A short description of assay [7]: A CellTox Green Cytotoxicity Assay to monitor cytotoxicity in HepG2 cells - 24 hour (AID 1224878). Further: nearly all actives have a fitted effect of over 45% in size. Further: potency means the concentration at half of the fitted maximal effect. The gist of the method: as §3
Assay [8] can be described thus: A CellTox Green Cytotoxicity Assay to monitor cytotoxicity in HepG2 cells - 40 hour (AID 1224879). Further: nearly all actives have a fitted effect of over 40% in size. Further: potency means the concentration at half of the fitted maximal effect. Summed up: as §3
Assay [9] can be described thus: qHTS RealTime-Glo MT Cell Viability Assay in HEK293 cells - 0 hour (AID 1224880). Further: top concentration of the series differs between compounds; nearly all actives have a fitted effect of over 45% in size. Summed up:
as §1

The nature of assay [10]: A CellTox Green Cytotoxicity Assay to monitor cytotoxicity in HEK293 cells - 32 hour (AID 1224881). Further: nearly all actives have a fitted effect of over 40% in size. The gist of the method: as §2
On the % scale 0 is the no-effect control and ±100 the full control effect.

On to `C=CCn1c(=O)n(CC=C)c(=O)n(CC=C)c1=O`, for which the Potency entry in assay [1], in [2], in [4], in assay [5], in [6] and in assay [7] was “inactive” throughout. Also, the Potency entry in assay [8], in assay [9] and in [10] was “inactive” each time. For the same compound, in assay [3], the max response is -5.88%.
`Oc1ccccc1O`: the Potency in [1] is 55.6 µM (active) and 49 µM (active); in [3], 35.1 µM (active) and 24.5 µM (active). Besides, the Potency entry in assay [2], in assay [4], in [5], in assay [6], in assay [7] and in [8] was “inactive” in each case. Moreover, the Potency result in assay [9] and in [10] was “inactive” in each case.
With `C=C(C)c1cccc(C(=C)C)c1`, the Potency result in assay [1], in assay [2], in assay [4], in [5], in assay [6] and in assay [7] was “inactive” in each case. In addition, the Potency entry in assay [8], in [9] and in [10] was “inactive” in each case. Also, the max response in assay [3] is -0.359%.
As for `O=[N+]([O-])c1ccc(F)c(Cl)c1`, the Potency result in assay [1], in [2], in assay [4], in [5], in assay [6] and in [7] was “inactive” in each case. Besides, the Potency result in assay [8], in [9] and in assay [10] was “inactive” in each case. Moreover, the max response in assay [3] is 14.6%.
Turning to `CCCC1CCC(=O)CC1`, the Potency entry in [1], in assay [2], in assay [4], in assay [5], in [6] and in [7] was “inactive” throughout. For the same compound, the Potency result in assay [8], in [9] and in [10] was “inactive” throughout. In assay [3], the max response is 11.1%.
On to `CN1CCC[C@@H]1CCO[C@](C)(c1ccccc1)c1ccc(Cl)cc1`, for which the Potency is 19 µM (active) in assay [1]; 16.9 µM (active) in assay [3]; 26.8 µM (active) in assay [4]; 21.3 µM (active) in [5]; 23.9 µM (active) in [6]; 21.3 µM (active) in assay [7]. Also, the Potency in assay [8] was 21.3 µM (active). The Potency result in assay [2] is “inactive”.
For the compound `OC[C@H]1O[C@H](O[C@H]2O[C@H](CO)[C@@H](O)[C@H](O)[C@H]2O)[C@H](O)[C@@H](O)[C@@H]1O`, the Potency result in assay [1], in [2], in [4], in [5], in assay [6] and in assay [7] was “inactive” in each case. In addition, the Potency result in assay [8], in assay [9] and in assay [10] was “inactive” in each case. Also, the max response in [3] was 25.1%.
For `CCc1cccc(CC)c1NC(=O)CN(CC(=O)O)CC(=O)O`, the Potency entry in assay [1], in assay [2], in assay [4], in assay [5], in assay [6] and in assay [7] was “inactive” throughout. The Potency entry in assay [8], in [9] and in assay [10] was “inactive” throughout. In addition, in [3], the max response was 1.69%.
Turning to `CC(C)OC(=O)C(O)(CC(=O)O)CC(=O)O`, the Potency result in assay [1], in assay [2], in [4], in assay [5], in assay [6] and in assay [7] was “inactive” throughout. In addition, the Potency entry in [8], in [9] and in assay [10] was “inactive” each time. Further, the max response in assay [3] is 1.68%.
Consider `O=[N+]([O-])c1cccc(C(F)(F)F)c1`, for which the Potency result in assay [1], in [2], in assay [4], in [5], in [6] and in [7] was “inactive” each time. Besides, the Potency result in assay [8], in [9] and in assay [10] was “inactive” each time. Further, the max response in [3] was 7.87%.
Consider `CCOC(=O)NNc1ccc(N(CC)CC(C)O)nn1` (centres undefined), for which the Potency result in assay [1], in assay [2], in assay [4], in assay [5], in assay [6] and in assay [7] was “inactive” in each case. The Potency entry in assay [8] and in assay [9] was “inactive” in each case. The max response in assay [3] was 7.18%.
For the compound `Cc1ccc(C(C)C)cc2c(C)ccc1-2`, the Potency result in [1], in [2], in assay [4], in assay [5], in [6] and in assay [7] was “inactive” each time. Also, the Potency entry in [8] and in assay [9] was “inactive” in each case. Moreover, the max response in [3] was -5.67%.
As to `O=C(O)c1ccc2cc(C(=O)O)ccc2c1`, the Potency result in assay [1], in [2], in assay [4], in assay [5], in assay [6] and in assay [7] was “inactive” each time. Also, the Potency result in assay [8], in assay [9] and in assay [10] was “inactive” in each case. The max response in assay [3] is 7.36%.
In the case of `CC(C)(c1cc(Br)c(OCC(Br)CBr)c(Br)c1)c1cc(Br)c(OCC(Br)CBr)c(Br)c1` (centres undefined), the Potency entry in assay [1], in assay [2], in assay [4], in assay [5], in [6] and in assay [7] was “inactive” each time. Further, the Potency entry in assay [8], in assay [9] and in assay [10] was “inactive” in each case. Also, the max response in assay [3] was -0.358%.
For `Nc1nc(-c2ccccc2)cs1`, the Potency entry in assay [1], in [2], in [4], in [5], in assay [6] and in [7] was “inactive” each time. For the same compound, the Potency entry in [8], in assay [9] and in [10] was “inactive” each time. For the same compound, the max response in [3] was -6.02%.
In the case of `CCCC(=O)OCCc1ccccc1`, the Potency result in assay [1], in [2], in assay [6] and in assay [9] was “inactive” each time. In addition, in assay [3], the max response was 5.68%. The Potency is 43.6 µM (active) in assay [4], 43.6 µM (active) in assay [5], 43.6 µM (active) in assay [7] and 49 µM (active) in [8].
Consider `CCCCCCCCCCC[C@@H](C[C@@H]1OC(=O)[C@H]1CCCCCC)OC(=O)[C@H](CC(C)C)NC=O`, for which the Potency in [1] is 13.4 µM (active); in [3], 6.74 µM (active); in assay [8], 19 µM (active). Besides, the Potency result in [2], in [4], in assay [5], in [6], in assay [7] and in assay [9] was “inactive” in each case.
`CCCCCC/C=C\CCCCCCCC(=O)O`: the Potency result in assay [1], in assay [2], in [4], in assay [5], in assay [6] and in [7] was “inactive” throughout. Also, the Potency result in assay [8], in assay [9] and in assay [10] was “inactive” in each case. Also, the max response in assay [3] is -4.29%.
